Results from PubChem BioAssay (NCI).
About 79,000 compounds went through this panel and 15% of them were active in at least one assay; those are over-represented in the sample as a whole. A number with no mark means an inactive call. The source made the active and inactive calls. No stated cut-off is given here; in the data, active means growth inhibition above about 70%; inactive means the rest.

Assay: NCI Yeast Anticancer Drug Screen. Data for the mlh1 strain (AID 171);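 further: 0% = growth of vehicle-treated control cultures of the same strain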
Details: S. cerevisiae mlh1 strain growth inhibition, stronger effect = higher value
Description: Growth inhibition of yeast strains with defined genetic alterations is measured as a screen for potential anti-cancer activity. Selected strains with alterations in DNA damage repair or cell cycle control were exposed to compounds and growth inhibition was measured relative to vehicle treated controls. The strain used in this assay is mlh1

Row | SMILES | growth inhibition (at 1.2 µM) [%] | growth inhibition (at 3.7 µM) [%] | growth inhibition (at 11.0 µM) | growth inhibition (at 33.0 µM) | growth inhibition (at 100.0 µM)
1 | CC(=O)/C(=C\c1ccc(Cl)c(Cl)c1)C(=O)C(C)CN(C)C (stereo not given) | 6 | -2 | 10% | 46% | 93% (active)
2 | CCN(CC)CC(=O)c1ccc2cc(Cl)c3ccccc3c2c1 | 12 | 23 | 99% (active) | 99% (active) | 98% (active)
3 | O=C1c2cccc3cccc(c23)C(=O)N1O | -11 | -10 | 0% | 57% | 90% (active)
4 | CCOC(=O)C(Cc1c2ccccc2cc2ccccc12)(NC(C)=O)C(=O)OCC | 0 | 0 | -3% | -2% | 0%
5 | NC(=S)N/N=C1\c2ccccc2CCC1CCC1(O)CCc2ccccc2C1=O (stereo not given) | 14 | 14 | 46% | 79% (active) | 81% (active)
6 | O=[N+]([O-])c1ccc(S(=O)(=O)Cc2ccccc2)c([N+](=O)[O-])c1 | 9 | 17 | 35% | 93% (active) | 99% (active)
7 | CNC(=O)OCc1c2ccncc2c(C)c2c1[nH]c1ccccc12 | 6 | 20 | 26% | 38% | 66%
8 | CN1C(=O)C(CC(=O)O)NC1=S (stereo not given) | -2 | 0 | 4% | 11% | 46%
